# Values joined by “and” are separate entries in the source; they are usually repeats but may differ in a detail not shown here. Equal values may be shown once. Some compounds were tested as several samples or in several runs, with calls that do not always agree. Active and inactive are the calls of the source. The calls were made as follows: active = hit-call score of the fitted dose curve at least 0.9, where 1 is the maximum; inactive = score below 0.9.
# Test: BSK_3C_SRB: Viability Assessment in the BioMAP Diversity Plus: 3C Assay (AID 2283023);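 also: fitted both ways against DMSO so a hit may be signal rise or drop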
# Settings: primary human endothelial cells (HUVEC)
# Experimental: BSK_3C is a cell-based, multiplexed-readout assay that uses umbilical vein endothelium, a human vascular primary cell, with measurements taken at 24 hours after chemical dosing in a 96-well plate.BSK_3C_SRB is an assay component measured in the BSK_3C assay. It measures 0.1% sulforhodamine related to cell death using Sulforhodamine staining technology.Data from the assay component BSK_3C_SRB was analyzed into 1 assay endpoint. This assay endpoint, BSK_3C_SRB, was analyzed with bidirectional fitting relative to DMSO as the negative control and baseline of activity. Using a type of viability reporter, gain or loss-of-signal activity can be used to understand changes in the signaling. Furthermore, this assay endpoint can be referred to as a primary readout, because this assay has produced multiple assay endpoints where this one serves a signaling function. To generalize the intended target to other relatable targets, this assay endpoint is annotated to the cell morphology intended target family, where the subfamily is cell conformation.
# The levels of cell surface (or secreted, indicated by the prefix "s") biomarker endpoints were measured by ELISA. Overt cytotoxicity to cells in confluent adherent cultures (all systems other than the BT system) was assessed by measuring total protein levels using sulforhodamine B (SRB) staining in parallel cultures at the time of biomarker measurements, indicated as SRB endpoints. For proliferation assays for adherent cell types, individual cell types are cultured at sub-confluence and relative cell numbers quantified by SRB staining at time points optimized for each system (48 h: 3C and CASM3C systems; 72 h: BT and HDF3CGF systems; 96 h: SAg system). SRB was performed by staining cells with 0.1% SRB after fixation with 10% TCA and reading wells at 560 nm.Viability and proliferation of PBMC (T cells) was quantified by Alamar Blue reduction for the SAg and BT systems. For PBMC viability (referred to as PBMC Cytotoxicity within the assay endpoint names), cells were plated (75,000/well in a 96-well plate) and then chemical samples added for 1 h before addition of activators, SEB and TSST-1 (20 ng/mL final concentration each). Cells were incubated for 90 h. Then, Alamar Blue (20 uL/well) (Invitrogen, Cat DAL1100) was added for 6 h, and the plates were read with a fluorescence microplate reader at 546/580 nm (excitation/emission). For PBMC proliferation, cells were plated and activated as above but incubated for only 16 h prior to addition of Alamar Blue. Plates were read after 6 h.
Compound,outcome,AC50
Cc1[nH]c(=O)n(C(C)(C)C)c(=O)c1Cl,inactive,–
CC(C)N(C(=O)COc1nnc(C(F)(F)F)s1)c1ccc(F)cc1,inactive,–
CCCN(CCC)c1c([N+](=O)[O-])cc(C(F)(F)F)cc1[N+](=O)[O-],–,24.8 µM (active)
N#CN,inactive,–
CC(C)(C)C(O)C(Oc1ccc(Cl)cc1)n1cncn1 (stereo not given),inactive,–
COC(=O)c1ccccc1S(=O)(=O)NC(=O)Nc1nc(C)nc(OC)n1,inactive,–
CC(C)(C)C(O)/C(=C\c1ccc(Cl)cc1Cl)n1cncn1 (stereo not given),–,27.8 µM (active)
[2H]C1([2H])[n+]2ccccc2-c2cccc[n+]2C1([2H])[2H],inactive,–
CCCN(CCOc1c(Cl)cc(Cl)cc1Cl)C(=O)n1ccnc1,–,32 µM (active)
Oc1ccc(Cl)cc1Cc1ccccc1,–,24.4 µM (active) [middle of 7 runs]
COC(=O)c1ccccc1CS(=O)(=O)NC(=O)Nc1nc(OC)cc(OC)n1,inactive,–
CCN(CC)C(=O)SCc1ccc(Cl)cc1,inactive,–
O=[N+]([O-])c1c(Cl)c(Cl)c(Cl)c(Cl)c1Cl,–,30.9 µM (active)
COc1nn(CSP(=S)(OC)OC)c(=O)s1,inactive,–
O=C(O)C(F)(F)C(F)(F)C(F)(F)C(F)(F)C(F)(F)C(F)(F)C(F)(F)F,inactive,46.1 µM (active)
OCCOc1ccccc1,inactive,–
Clc1ccccc1-c1nnc(-c2ccccc2Cl)nn1,inactive,–
O=[N+]([O-])/N=C1\NCCN1Cc1ccc(Cl)nc1,inactive,–
Cc1cc(C)nc(NC(=O)NS(=O)(=O)c2ccccc2C(=O)OC2COC2)n1,inactive,–

Compound,outcome,AC50
CCC(C)(NC(=O)c1cc(Cl)c(C)c(Cl)c1)C(=O)CCl (stereo not given),–,12.2 µM (active)
CNC(=O)/C=C(\C)OP(=O)(OC)OC,inactive,–
COC(=O)c1ccccc1S(=O)(=O)NC(=O)N(C)c1nc(C)nc(OC)n1,inactive,–
CN1CSC(=S)N(C)C1,–,20 µM (active)
O=C(O)CCCOc1ccc(Cl)cc1Cl,inactive,–
COc1cc(OC)nc(NC(=O)NS(=O)(=O)c2cc(NC=O)ccc2C(=O)N(C)C)n1,inactive,–
CC1(C)C(C=C(Cl)Cl)C1C(=O)OC(C#N)c1ccc(F)c(Oc2ccccc2)c1 (stereo not given),–,8.15 µM (active)
O=S(=O)(O)C(F)(F)C(F)(F)C(F)(F)C(F)(F)C(F)(F)C(F)(F)C(F)(F)C(F)(F)F,inactive,31.5 µM (active) and 30.8 µM (active) and 26.7 µM (active)
C[C@H]1[C@H](c2ccc(Cl)cc2)SC(=O)N1C(=O)NC1CCCCC1,–,12.1 µM (active)
COP(=S)(OC)Oc1ccc([N+](=O)[O-])cc1,–,23 µM (active)
CNC(=O)CSP(=S)(OC)OC,inactive,–
CC[C@H](C)[C@H]1O[C@]2(C=C[C@@H]1C)C[C@@H]1C[C@@H](C/C=C(\C)[C@@H](O[C@H]3C[C@H](OC)[C@@H](O[C@H]4C[C@H](OC)[C@@H](O)[C@H](C)O4)[C@H](C)O3)[C@@H](C)/C=C/C=C3\CO[C@@H]4[C@H](O)C(C)=C[C@@H](C(=O)O1)[C@]34O)O2 (tested in a mixture with another compound),–,5.58 µM (active)
O=C(O)COc1ccc(Cl)cc1Cl,inactive,–
CCC(C)Nc1c([N+](=O)[O-])cc(C(C)(C)C)cc1[N+](=O)[O-] (stereo not given),–,20.2 µM (active)
CCS(=O)(=O)c1cccnc1S(=O)(=O)NC(=O)Nc1nc(OC)cc(OC)n1,inactive,–
O=C1c2ccccc2C(=O)N1SC(Cl)(Cl)Cl,inactive,–
CCOc1nc(NC)nc(NC(=O)NS(=O)(=O)c2ccccc2C(=O)OC)n1,inactive,–
CCC(C)(C)C(=O)OC1=C(c2ccc(Cl)cc2Cl)C(=O)OC12CCCCC2,–,26.1 µM (active)
CCOCN(C(=O)CCl)c1c(C)cccc1CC,–,18.2 µM (active)

# — PubChem BioAssay (EPA / NIEHS)
